The panel holds about 83,000 compounds, 20% with a hit somewhere; the sample as a whole holds those more often.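 Compound tested at a single concentration for 48 hours in 96-well plates; a percent growth value below 10 was scored as active.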 Unmarked numbers belong to inactive results. Active and inactive are the calls of the source.
system: HCC-2998 colon; assay: NCI-60 one-dose screen, 48 h (100 = growth as untreated, 0 = no growth, -100 = all killed); conditions: 10 µM unless noted

SMILES	growth
COc1ccc(C(=O)c2c(N)nc3n2CCCC3)cc1OC	114%
O=C(CSc1ccc(Cl)cc1)Nc1ccc(-c2nc3ccccc3s2)c(Cl)c1	81.1%
O=C1C=CC(=O)N1CO	107%
COc1ccc2[nH]c(C(=O)OCc3ccc4cccc(O)c4n3)cc2c1	-35.8% (active)
COc1ccc(C(=O)C(C#N)c2cc(OC)c(OC)c(OC)c2)cc1 (centres undefined)	100%
Nc1cc2nc3ccccc3oc-2cc1=O	79.4%
C=CCn1c(C)nc2cc(Nc3nc(N4CCOCC4)nc4nc[nH]c34)ccc21	100%
COc1cc2c(cc1OC)C(=O)C(Br)CC2 (centres undefined)	90.6%
O=c1c2sc3ncc(Cl)cc3c2nnn1-c1cccc(Cl)c1	125%
CCCc1n(Cc2ccc3ccccc3c2)c2ccccc2[n+]1Cc1ccc2ccccc2c1	-57.2% (active)
COc1cc(CN2CCO[C@H](COc3cccc(F)c3)C2)ccc1Cl	49.3%
CCOC(=O)c1ccc(NC(=O)NC2=NCCS2)cc1	45%
O=C(OCc1ccc2c(Br)cc(Br)c(O)c2n1)c1cc2ccccc2[nH]1	-77.7% (active)
O=C1c2ccccc2C2N1CCC1CCc3ccccc3N12 (centres undefined)	110%
CCCCCCCCNC(C)C(O)c1ccc(SC(C)C)cc1 (centres undefined)	-80.4% (active)
COc1cc(/C=C/C(=O)c2ccc(NC(=O)CSc3nnc(-c4ccc(Cl)cc4)n3-c3ccccc3)cc2)cc(OC)c1OC	76.2%
O=C(c1ccccc1)N(CCCCl)C(=O)N(CCCCl)C(=O)c1ccccc1	95.3%
Cc1cc(C)cc(Nc2cc(C)nc3nc(C(F)(F)F)nn23)c1	40.2%
Clc1ccc(Nc2ncnc3c2sc2ncccc23)c(Cl)c1	59.6%
Cc1ccc(Nc2nc(NCCO)c3ccccc3n2)cc1C	11.6%

SMILES	growth
COc1cc(NCCCCC(C)N)c2nccc(C)c2c1 (centres undefined)	63.9%
NC(=O)c1noc(C(=O)c2ccccc2)c1N	119%
O=C(NO)c1ccc(NCc2csc3ccccc23)cc1	73.5%
CC1=NC(c2ccc(Cl)cc2)C2=C(N1)/C(=C/c1ccc(Cl)cc1)CCC2 (centres undefined)	41.5%
COc1ccc(-c2nnc(SCC(=O)Nc3ccc(C(=O)/C=C/c4ccc(Cl)cc4)cc3)n2-c2ccccc2)cc1	103%
Oc1[nH]c2ccccc2c1/C=c1/ccc2c(c1)N=C(c1ccc(C(F)(F)F)cc1)N=2	61.4%
Fc1ccc(-c2nnc(N3CCOCC3)c3ccccc23)cc1	110%
COc1ccc2cc(-c3nc(C)c(C(C)=O)c(-c4ccc(C)cc4)n3)ccc2c1	109%
C/C(=N\OC(=O)Nc1cccc(Cl)c1)c1ccccc1	116%
Cc1ccc(O)c(Cc2ccccc2)c1	102%
Oc1c(C(c2ccc(F)cc2)N2CCCCC2)ccc2cncnc12 (centres undefined)	32.3%
COc1ccc2[nH]cc(C(c3ccc(Cl)cc3)N3CCCC3)c2c1 (centres undefined)	97%
COc1cc2c(cc1C)NC(=O)/C2=C\c1c[nH]c2ccccc12	109%
C=CCn1c(SCC(=O)Nc2ccc(/C(C)=N\O)cc2)nnc1-c1cc(-c2ccc(Cl)cc2)nc2ccccc12	21%
COc1cccc2nc(Nc3cccc(NC(=O)c4cc(N5CCOCC5)cc(C(F)(F)F)c4)c3)ccc12	76.9%
Cc1ccc(CSCc2ccc(C(=O)NC3CC3)o2)cc1	31.6%
Cc1n(Cc2ccc3ccccc3n2)cc[n+]1Cc1ccc2ccccc2c1	19.8%
Cc1ccc(S(=O)(=O)NC(CCC(=O)Nc2ccc(Cl)cc2)C(=O)Nc2ccc(Cl)cc2)cc1 (centres undefined)	23.5%
O=C1Nc2ccccc2/C1=C/c1c[nH]c2ccccc12	98.6%
